Assay results as given in ChEMBL document CHEMBL3988442, “University of Dundee, Small-Polar-MMV Screening Library” (2021).
For some assays here: Measured potencies and affinities stand elsewhere.

What was measured:
Design in all cases: scale not given: direction of the effect not stated beside the values
[1] = biological target: Protein translocase subunit SecA (Escherichia coli (strain K12)) (UniProt P10408); test: Assay to Identify E. coli SecA ATPase Inhibitors; format: functional; conditions: 30 µM
[2] = biological target: T1, Ubiquitin-activating enzyme e1, putative (Leishmania donovani (strain BPK282A1)) (UniProt E9BSI1); test: Leishmania donovani Ubiquitin Activating Enzyme (LdE1); format: functional; conditions: 30 µM
T1 sequence (whole entry): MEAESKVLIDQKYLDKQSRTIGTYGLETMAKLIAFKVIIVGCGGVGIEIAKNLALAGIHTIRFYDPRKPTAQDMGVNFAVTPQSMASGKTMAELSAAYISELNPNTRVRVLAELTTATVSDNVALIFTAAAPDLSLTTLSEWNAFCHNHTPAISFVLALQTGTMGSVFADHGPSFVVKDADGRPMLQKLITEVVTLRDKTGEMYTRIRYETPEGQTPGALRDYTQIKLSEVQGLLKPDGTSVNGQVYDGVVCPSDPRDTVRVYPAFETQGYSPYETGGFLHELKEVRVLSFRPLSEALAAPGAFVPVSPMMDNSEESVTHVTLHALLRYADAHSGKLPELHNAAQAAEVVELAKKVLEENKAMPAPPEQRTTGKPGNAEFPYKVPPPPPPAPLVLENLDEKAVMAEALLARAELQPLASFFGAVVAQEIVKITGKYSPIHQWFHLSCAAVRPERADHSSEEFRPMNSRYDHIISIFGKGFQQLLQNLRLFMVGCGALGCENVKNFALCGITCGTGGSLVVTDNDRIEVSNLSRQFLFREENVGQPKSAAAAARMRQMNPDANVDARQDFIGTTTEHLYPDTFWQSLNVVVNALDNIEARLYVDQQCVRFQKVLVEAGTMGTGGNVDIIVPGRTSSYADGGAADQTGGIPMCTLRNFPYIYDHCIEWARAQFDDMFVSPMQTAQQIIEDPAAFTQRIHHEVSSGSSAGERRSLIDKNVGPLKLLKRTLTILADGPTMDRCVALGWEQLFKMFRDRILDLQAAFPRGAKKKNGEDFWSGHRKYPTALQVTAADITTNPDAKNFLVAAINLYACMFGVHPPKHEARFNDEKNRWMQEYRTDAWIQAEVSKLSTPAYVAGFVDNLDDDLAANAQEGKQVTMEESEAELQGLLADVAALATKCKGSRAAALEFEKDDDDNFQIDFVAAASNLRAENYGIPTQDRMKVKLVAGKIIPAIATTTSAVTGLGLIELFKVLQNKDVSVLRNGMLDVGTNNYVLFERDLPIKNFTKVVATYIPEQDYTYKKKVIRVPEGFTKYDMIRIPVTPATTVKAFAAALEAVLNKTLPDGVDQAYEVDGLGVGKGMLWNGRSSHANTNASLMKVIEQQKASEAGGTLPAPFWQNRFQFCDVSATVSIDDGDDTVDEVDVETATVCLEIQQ

[3] = biological target: AMP-activated protein kinase, AMPK (Homo sapiens) (UniProt P54646+O43741+P54619+Q9UGJ0+Q9Y478+Q13131+Q9UGI9); test: AMP-dependent Kinase enzyme assay. An in vitro enzyme assay that detects ADP turnover that is directly proportional to AMPK activity. This uses naive AMPK that is activated during the assay with MK-8722; format: functional; conditions: 30 µM
[4] = biological target: Sialic acid-binding Ig-like lectin 9 (Homo sapiens) (UniProt Q9Y336); test: Hs-Siglec9 ALPHAscreen SOP 20170721; conditions: 10 µM
[5] = test system: Trypanosoma cruzi; test: Trypanosoma cruzi phosphomannomutase and mannose-1-phosphate guanylyltransferase assay; format: functional; conditions: 10 µM
[6] = biological target: T2, Arginase-2, mitochondrial (Homo sapiens) (UniProt P78540); test: in vitro enzyme assay to detect the production of urea directly proportional to the activity of Arginase II; format: functional; conditions: 33.3 µM; further: in the data most compounds retested in dose-response had high values
T2 sequence (whole entry): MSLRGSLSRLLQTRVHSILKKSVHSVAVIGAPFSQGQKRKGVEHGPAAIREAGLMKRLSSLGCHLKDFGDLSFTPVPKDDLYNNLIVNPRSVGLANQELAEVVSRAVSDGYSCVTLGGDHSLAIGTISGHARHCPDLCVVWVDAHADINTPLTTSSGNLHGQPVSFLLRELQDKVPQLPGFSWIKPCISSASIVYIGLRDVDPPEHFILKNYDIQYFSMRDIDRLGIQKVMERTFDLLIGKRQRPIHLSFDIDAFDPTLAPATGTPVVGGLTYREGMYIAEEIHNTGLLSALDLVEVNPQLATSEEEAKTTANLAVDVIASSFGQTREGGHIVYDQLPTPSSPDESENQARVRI

[7] = biological target: T3, Proteasome subunit beta (Trypanosoma cruzi) (UniProt O96673); test: Trypanosoma cruzi proteasome chymotrypsin-like activity (TcProtChymo) assay.; further: in the data most compounds retested in dose-response had high values; format: functional; conditions: 9.37 µM
T3 sequence (whole entry): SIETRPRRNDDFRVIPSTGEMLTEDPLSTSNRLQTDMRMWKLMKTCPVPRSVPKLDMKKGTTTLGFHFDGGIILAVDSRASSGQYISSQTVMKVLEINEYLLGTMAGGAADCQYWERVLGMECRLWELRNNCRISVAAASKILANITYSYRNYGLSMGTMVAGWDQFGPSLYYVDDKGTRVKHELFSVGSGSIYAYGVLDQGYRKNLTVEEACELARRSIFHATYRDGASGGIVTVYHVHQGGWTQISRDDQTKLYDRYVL

[8] = species on record: Homo sapiens; test: To identify inhibition of the IFN signalling (Jak-Stat) pathway via expression of an eGFP reporter gene under the control of an IFN-stimulated response element (ISRE) containing MxA promoter.; format: functional; conditions: 30 µM
[9] = biological target: T4, Tyrosyl-tRNA synthetase, putative (Trypanosoma cruzi (strain CL Brener)) (UniProt Q4DSP6); test: Trypanosoma cruzi tyrosyl tRNA synthetase (TcYRS) _High Tyrosine SOP; format: functional; conditions: 30 µM; further: in the data most compounds retested in dose-response had high values
T4 sequence (whole entry): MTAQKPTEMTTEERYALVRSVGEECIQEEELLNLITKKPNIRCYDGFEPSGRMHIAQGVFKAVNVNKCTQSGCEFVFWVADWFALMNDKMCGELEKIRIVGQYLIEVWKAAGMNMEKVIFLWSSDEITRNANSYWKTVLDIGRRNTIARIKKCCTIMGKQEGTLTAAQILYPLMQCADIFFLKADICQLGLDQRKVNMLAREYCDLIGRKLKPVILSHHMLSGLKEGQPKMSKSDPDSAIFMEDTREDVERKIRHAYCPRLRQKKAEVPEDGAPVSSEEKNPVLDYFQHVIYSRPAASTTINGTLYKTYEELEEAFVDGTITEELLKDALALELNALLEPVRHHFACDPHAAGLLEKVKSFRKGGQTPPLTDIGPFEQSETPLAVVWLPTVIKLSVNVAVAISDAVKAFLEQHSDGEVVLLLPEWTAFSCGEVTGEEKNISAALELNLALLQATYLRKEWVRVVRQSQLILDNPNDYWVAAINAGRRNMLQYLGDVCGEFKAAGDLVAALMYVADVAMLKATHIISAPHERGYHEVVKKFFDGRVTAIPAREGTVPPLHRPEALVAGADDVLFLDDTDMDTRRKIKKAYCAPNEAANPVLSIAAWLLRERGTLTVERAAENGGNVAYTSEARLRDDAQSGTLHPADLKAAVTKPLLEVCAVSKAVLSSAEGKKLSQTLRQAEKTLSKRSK

[10] = biological target: T4, Tyrosyl-tRNA synthetase, putative (Trypanosoma cruzi (strain CL Brener)); test: Trypanosoma cruzi tyrosyl tRNA synthetase (TcYRS) SOP; format: functional; conditions: 30 µM
[11] = biological target: Chromo domain-containing protein 1 (Saccharomyces cerevisiae (strain ATCC 204508 / S288c) (Baker's yeast)) (UniProt P32657); test: ScCHD-1 Enzyme Inhibition Assay; format: functional; conditions: 30 µM; further: in the data most compounds retested in dose-response had high values
Chain of Chromo domain-containing protein 1 (Saccharomyces cerevisiae (strain ATCC 204508 / S288c) (Baker's yeast)) (P32657 whole entry, the tested form may be a part): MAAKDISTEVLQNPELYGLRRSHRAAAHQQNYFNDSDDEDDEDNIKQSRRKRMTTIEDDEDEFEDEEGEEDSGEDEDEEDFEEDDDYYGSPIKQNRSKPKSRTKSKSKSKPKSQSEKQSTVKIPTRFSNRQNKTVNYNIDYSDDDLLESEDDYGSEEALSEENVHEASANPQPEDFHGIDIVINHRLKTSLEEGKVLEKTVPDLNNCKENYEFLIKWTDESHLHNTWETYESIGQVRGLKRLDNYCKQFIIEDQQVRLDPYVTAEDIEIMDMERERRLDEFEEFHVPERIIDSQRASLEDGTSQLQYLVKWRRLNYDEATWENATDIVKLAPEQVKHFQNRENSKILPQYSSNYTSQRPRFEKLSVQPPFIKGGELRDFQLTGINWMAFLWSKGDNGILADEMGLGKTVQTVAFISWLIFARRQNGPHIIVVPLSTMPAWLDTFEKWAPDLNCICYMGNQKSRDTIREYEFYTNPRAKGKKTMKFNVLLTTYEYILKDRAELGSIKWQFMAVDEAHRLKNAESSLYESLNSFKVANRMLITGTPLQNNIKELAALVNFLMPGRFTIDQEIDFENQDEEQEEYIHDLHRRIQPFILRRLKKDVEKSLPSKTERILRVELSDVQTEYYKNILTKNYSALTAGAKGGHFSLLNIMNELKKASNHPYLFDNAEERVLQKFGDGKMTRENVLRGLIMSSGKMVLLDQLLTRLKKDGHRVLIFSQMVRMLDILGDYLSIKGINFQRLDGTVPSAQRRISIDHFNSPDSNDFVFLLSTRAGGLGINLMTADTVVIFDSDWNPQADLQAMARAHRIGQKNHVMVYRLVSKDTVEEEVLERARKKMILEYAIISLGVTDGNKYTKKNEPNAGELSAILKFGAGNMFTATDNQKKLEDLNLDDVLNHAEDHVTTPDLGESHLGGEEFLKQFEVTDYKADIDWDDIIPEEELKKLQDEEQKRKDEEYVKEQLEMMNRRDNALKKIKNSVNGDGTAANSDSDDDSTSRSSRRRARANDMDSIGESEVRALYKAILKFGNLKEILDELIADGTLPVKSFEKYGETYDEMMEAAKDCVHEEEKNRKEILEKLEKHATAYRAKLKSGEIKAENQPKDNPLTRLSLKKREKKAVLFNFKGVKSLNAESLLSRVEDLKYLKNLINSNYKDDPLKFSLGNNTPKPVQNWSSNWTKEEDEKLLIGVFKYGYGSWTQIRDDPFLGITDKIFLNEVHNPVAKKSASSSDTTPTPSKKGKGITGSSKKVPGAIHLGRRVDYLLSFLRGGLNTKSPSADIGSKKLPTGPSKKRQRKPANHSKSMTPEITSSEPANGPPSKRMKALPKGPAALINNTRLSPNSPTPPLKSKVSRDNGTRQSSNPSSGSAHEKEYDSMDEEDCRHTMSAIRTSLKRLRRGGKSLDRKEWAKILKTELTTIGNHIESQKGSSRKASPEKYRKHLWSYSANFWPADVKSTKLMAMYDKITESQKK

Chain of Protein translocase subunit SecA (Escherichia coli (strain K12)) (P10408 whole entry): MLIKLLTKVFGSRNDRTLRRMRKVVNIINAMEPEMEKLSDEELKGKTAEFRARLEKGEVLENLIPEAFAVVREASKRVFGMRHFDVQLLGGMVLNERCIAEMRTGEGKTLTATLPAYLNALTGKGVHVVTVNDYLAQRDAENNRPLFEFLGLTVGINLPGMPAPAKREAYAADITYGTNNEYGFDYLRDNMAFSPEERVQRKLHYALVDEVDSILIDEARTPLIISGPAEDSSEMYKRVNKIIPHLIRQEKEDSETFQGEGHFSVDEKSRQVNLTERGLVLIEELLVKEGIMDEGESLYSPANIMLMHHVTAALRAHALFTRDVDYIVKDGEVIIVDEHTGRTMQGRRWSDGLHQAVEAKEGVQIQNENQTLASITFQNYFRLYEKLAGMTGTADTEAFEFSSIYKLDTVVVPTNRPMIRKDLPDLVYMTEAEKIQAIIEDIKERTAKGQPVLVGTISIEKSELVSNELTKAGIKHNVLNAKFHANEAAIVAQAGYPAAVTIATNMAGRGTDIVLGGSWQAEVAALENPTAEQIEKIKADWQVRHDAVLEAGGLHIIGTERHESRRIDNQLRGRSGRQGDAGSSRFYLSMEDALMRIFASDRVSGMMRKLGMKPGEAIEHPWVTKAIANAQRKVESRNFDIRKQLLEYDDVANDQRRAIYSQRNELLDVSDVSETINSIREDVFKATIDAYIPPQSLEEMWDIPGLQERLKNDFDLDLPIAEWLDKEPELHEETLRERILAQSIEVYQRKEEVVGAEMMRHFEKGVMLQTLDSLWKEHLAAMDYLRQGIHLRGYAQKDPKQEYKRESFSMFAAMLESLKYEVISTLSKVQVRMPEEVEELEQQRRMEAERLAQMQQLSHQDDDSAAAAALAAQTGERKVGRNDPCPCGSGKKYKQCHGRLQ
Chain of Sialic acid-binding Ig-like lectin 9 (Homo sapiens) (Q9Y336 whole entry): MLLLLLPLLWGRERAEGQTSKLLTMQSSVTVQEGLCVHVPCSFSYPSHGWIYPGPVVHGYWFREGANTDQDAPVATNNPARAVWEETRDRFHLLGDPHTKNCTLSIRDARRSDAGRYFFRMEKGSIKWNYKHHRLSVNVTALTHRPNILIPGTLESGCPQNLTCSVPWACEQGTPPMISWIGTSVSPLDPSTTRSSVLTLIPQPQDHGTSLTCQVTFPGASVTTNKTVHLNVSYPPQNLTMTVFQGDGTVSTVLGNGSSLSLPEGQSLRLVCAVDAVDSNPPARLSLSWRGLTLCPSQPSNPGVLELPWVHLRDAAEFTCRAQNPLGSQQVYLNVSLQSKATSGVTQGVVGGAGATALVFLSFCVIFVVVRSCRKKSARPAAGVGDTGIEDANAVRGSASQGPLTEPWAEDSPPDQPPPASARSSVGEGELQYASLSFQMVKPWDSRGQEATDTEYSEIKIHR

Row | Structure (SMILES) | Percent Effect [1] [%] | Percent Effect [2] [%] | Percent Effect [3] [%] | Percent Effect [4] [%] | Percent Effect [5] [%] | Percent Effect [6] [%] | Percent Effect [7] [%] | Percent Effect [8] [%] | Percent Effect [9] [%] | Percent Effect [10] [%] | Percent Effect [11] [%]
1 | COc1ccc(CN(C)CC2CCCN2c2cccnn2)cc1F (stereo unspecified) | 1.17 | 15.6 | 13.3 | -7.91 | -2.25 | -7.79 | 13.8 | 18.7 | 7.62 | 18.8 | -22.1
2 | COc1nn(C)cc1C(=O)N1CCC(c2nnc(C3CC3)o2)CC1 | -2.78 | 10.4 | 4.71 | 4.31 | -0.888 | 9.68 | 11.5 | 16.4 | 8.47 | 11.5 | -10.2
3 | c1cnnc(N2CCCC(NCc3ccc(-n4cccn4)cc3)C2)c1 (stereo unspecified) | -0.865 | -5.2 | 14.6 | 4.94 | -0.686 | 1.9 | 1.7 | 20.3 | 0.952 | 7.06 | -7.51
4 | CCN1CCC2(CC1)CC(NC(=O)NC)c1cc(C)ccc12 (stereo unspecified) | -3.84 | 13.3 | 6.34 | 6.37 | 5.21 | -56.5 | 10.9 | -24.6 | 4.17 | 7.5 | -5.82
5 | Cc1cc(CN2CCN(C(=O)CCc3cccc(F)c3F)CC2)on1 | 2.13 | 0 | -6.33 | 7.49 | 5.99 | 10.9 | 0.862 | -0.409 | -0.529 | 4.88 | 0.403
6 | CC(O)CN1CCN(C(=O)c2ccn(-c3cccc(Cl)c3)n2)CC1 (stereo unspecified) | -5.56 | -2.6 | 12.7 | -7.86 | -6.93 | 1.07 | 1.18 | 26.4 | -1.94 | -9.76 | -1.68
7 | CC(=O)Nc1nc(C(=O)NC(C)c2ccc3c(c2)OCCO3)cs1 (stereo unspecified) | -5.25 | 18.2 | 6.51 | -11.3 | 5 | -4 | 8.97 | 14.6 | 3.81 | 21.2 | -21.9
8 | COCc1nc(C(=O)N2CCCC2c2noc(C(C)C)n2)cs1 (stereo unspecified) | -3.95 | 1.27 | 8.09 | -0.11 | -1.74 | 3.66 | -0.343 | 3.65 | 3.12 | 5.06 | 11.7
9 | O=C(CCc1cc(O)no1)N1CCCC(COc2ccc(F)cc2)C1 (stereo unspecified) | -4.75 | 20.8 | -16.4 | 26.7 | 3.6 | 0.442 | 14 | -9.73 | 5.26 | 10.3 | -11.2
10 | COCCN1C[C@@H]2CCCO[C@@H]2[C@H](NC(=O)c2cnccn2)C1 | -1.67 | 8 | 1.63 | 1.69 | -2.32 | -45.3 | 3.59 | -4.03 | 5.21 | -12.5 | -7.48
11 | COc1cccc(C2CC(=O)Nc3nc(N4CCOCC4)sc32)c1OC (stereo unspecified) | 63.9 | 42.1 | 16 | 0.0251 | -0.487 | 21.3 | 18.1 | -7.88 | 5.32 | 10.4 | -8.79
12 | Cc1cccc(-c2nc(C)nn2CC(=O)N(C)C2CC2)c1 | -4.92 | 15.6 | 4.09 | 7.36 | 3.18 | -3.2 | 3.55 | 5.06 | 6.8 | 21.9 | -3.56
13 | COc1cc(C)nc(N2CCN(C(=O)c3ccccc3C)CC2)n1 | -6.89 | 2.7 | -5.76 | 17.5 | 8.4 | -13.2 | 1.8 | 9.59 | 5.42 | 18.5 | -18.4
14 | CCn1nc(C)c2nc(C(C)C)nc(N3CCCCC3)c21 | -3.55 | 2.6 | 1.61 | 3.47 | -5.8 | -9.65 | 1.5 | 5.04 | 3.23 | 6.17 | -0.27
15 | Cn1ccc(C(=O)N2CCCC(Cc3cccc4ncccc34)C2)n1 (stereo unspecified) | -7.55 | 14.9 | -6.32 | 5 | 4.74 | -4.41 | 7.33 | 49.9 | 3.23 | -6.49 | -12
16 | COCCN1CCC(CNC(=O)C2(c3cccc(C)c3)CC2)CC1 | -2.68 | 3.8 | 0.953 | 1.27 | -4.82 | 2.8 | 0.172 | 7.85 | 1.04 | 2.53 | -25
